Hit rate of the full screen: of about 2,000 compounds, about 100 (5%) were called active. No stated cut-off is given here; in the data, active means z-score above about 2; inactive means the rest. The list comes from a sample in which actives are over-represented; it also holds similar structures and randomly drawn compounds. Residues, ends and D or L forms follow the SMILES beside them. *: point of attachment. Cbz = O=C(OCc1ccccc1)*
Assay: supercomplex reporter luminescence per Hoechst cell count – Hoechst nuclei count (AID 1645838);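 further: control cybrid cells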;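 on z-score: higher means more mitochondrial supercomplex formation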
Conditions: Cells, luminescence/Hoechst cell count ratio; for z-score: stronger effect = higher value; for cell count: measured here: cell number, Hoechst nuclei count
[1] = library stock concentration (final well concentration not given) 80 uM
[2] = library stock concentration (final well concentration not given) 400 uM
[3] = library stock concentration (final well concentration not given) 2 mM
[4] = library stock concentration (final well concentration not given) 10 mM
[5] = library stock concentration (final well concentration not given) 46 uM
[6] = library stock concentration (final well concentration not given) 278 uM
[7] = library stock concentration (final well concentration not given) 1.67 mM

With `Cn1ncnc1C1c2n[nH]c(=O)c3cc(F)cc(c23)NC1c1ccc(F)cc1` (centres undefined) the outcome (library stock 10 mM) was “inactive; censored for cell count”, the z-score [1] was 1.87 (inactive) and the z-score [2] was 3.69 (active). The z-score [3] was 6.89 (active), the cell count [1] was 3700 and the cell count [2] was 2650. The cell count [3] was 1700.

In the case of `CC#C[C@]1(O)CC[C@@H]2[C@@H]3CCC4=CC(=O)CCC4=C3C(c3ccc(N(C)C)cc3)C[C@@]21C` (some centres undefined), the z-score [1] is reported as -0.535 (inactive), the z-score [2] is reported as -0.414 (inactive) and the z-score [3] is reported as -0.596 (inactive). The z-score [4] was -0.985 (inactive), the cell count [1] was 5620 and the cell count [2] was 5640. For the same molecule, the cell count [3] was 5480 and the cell count [4] was 4850.

For `Cc1cc(C)cc(NC(=O)Nc2ccc(S(N)(=O)=O)cc2)c1`, the z-score [1] was -0.282 (inactive), the z-score [2] was -0.269 (inactive) and the z-score [3] was -0.436 (inactive). For the same molecule, the z-score [4] was -0.561 (inactive), the cell count [1] was 5270 and the cell count [2] was 5260. It also gave a cell count [3] of 5280 and a cell count [4] of 5230.

In the case of `CCCCCC(=O)CC[C@H]1[C@H](O)CC(=O)[C@@H]1C/C=C\CCCC(=O)O`, the z-score is reported as 0.0242 (inactive) and the cell count is reported as 5260.

In the case of `CCCCC[C@@H](O)CC[C@H]1[C@H](O)CC(=O)[C@@H]1CCCCCCC(=O)O`, the z-score is reported as 0.414 (inactive) and the cell count is reported as 5360.

With `CCCCCC(=O)CC[C@H]1[C@H](O)CC(=O)[C@@H]1CCCCCCC(=O)O` the z-score was 3.62 (active) and the cell count was 3870.

In the case of `CCCCC[C@H](O)/C=C/[C@@H]1[C@@H](C/C=C\CCCC(=O)NCCO)[C@@H](O)C[C@H]1O`, the z-score is reported as -0.4 (inactive) and the cell count is reported as 5500.

In the case of `COc1ccc(C2(O)CCC(N3CCC(NC(=O)CNC(=O)c4cccc(C(F)(F)F)c4)C3)CC2)cn1` (centres undefined), the z-score [1] is reported as 0.226 (inactive), the z-score [2] is reported as 0.00991 (inactive) and the z-score [3] is reported as -0.208 (inactive). The z-score [4] was -0.124 (inactive), the cell count [1] was 5820 and the cell count [2] was 5470. The cell count [3] was 6300 and the cell count [4] was 5360.

For `CC(C)CC(C=O)NC(=O)C(CC(C)C)NC(=O)C(CC(C)C)NC(=O)OCc1ccccc1` (stereo not drawn) (Cbz-Leu-Leu-Leu-aldehyde; configuration not given here), the outcome (library stock 1.67 mM) was “inactive; censored for cell count”, the outcome (library stock 10 mM) was “inactive; censored for cell count” and the z-score [5] was -0.417 (inactive). The z-score [6] was -0.122 (inactive), the cell count [5] was 6590 and the cell count [6] was 5640.

In the case of `Cc1cc(N2CCOCC2)cc2[nH]c(-c3c(NCC(O)c4cccc(Cl)c4)cc[nH]c3=O)nc12` (centres undefined), the z-score [1] is reported as 0.23 (inactive), the z-score [2] is reported as 0.0421 (inactive) and the z-score [3] is reported as 0.963 (inactive). For the same molecule, the z-score [4] was 5.5 (active), the cell count [1] was 5280 and the cell count [2] was 5710. The cell count [3] was 4590 and the cell count [4] was 1770.

In the case of `CCCCC[C@H](O)/C=C/[C@H]1[C@H](O)CC(=O)[C@@H]1C/C=C/CCCC(=O)O`, the z-score is reported as 0.327 (inactive) and the cell count is reported as 4880.

With `CC(C)=CCC/C(C)=C/CC/C(C)=C/CC[C@]1(C)CCc2c(C)c(O)c(C)c(C)c2O1` the z-score was -0.823 (inactive) and the cell count was 5060.

In the case of `NS(=O)(=O)OCC1CC(n2ccc3c(NC4CCc5ccccc54)ncnc32)CC1O` (centres undefined), the outcome (library stock 1.67 mM) is reported as “inactive; censored for cell count”, the outcome (library stock 10 mM) is reported as “inactive; censored for cell count” and the z-score [5] is reported as 1.02 (inactive). The z-score [6] was 4.89 (active), the cell count [5] was 5390 and the cell count [6] was 2380.

In the case of `CCCCC[C@H](O)/C=C/[C@H]1CC[C@@H](O)[C@@H]1C/C=C\CCCC(=O)O`, the z-score is reported as -0.672 (inactive) and the cell count is reported as 5720.

For `NCc1cccc2ccncc12`, the z-score was -0.00644 (inactive) and the cell count was 5160.

In the case of `CCCCC/C=C/C=C1/C=CC(=O)[C@@H]1CCCCCCC(=O)O`, the z-score is reported as -0.804 (inactive) and the cell count is reported as 5740.

In the case of `CN1c2ccc([N+](=O)[O-])cc2N=C(c2ccc(C(=O)O)cc2)c2cc3c(cc21)C(C)(C)CCC3(C)C`, the z-score [5] is reported as -0.143 (inactive), the z-score [6] is reported as -0.194 (inactive) and the z-score [7] is reported as -0.234 (inactive). For the same molecule, the z-score [4] was -0.264 (inactive), the cell count [5] was 5860 and the cell count [6] was 5990. For the same molecule, the cell count [7] was 5440 and the cell count [4] was 4270.

With `O=C(O)c1ccc2nc(-c3cc(Cl)cc(Cl)c3)oc2c1` the z-score [5] was 0.415 (inactive), the z-score [6] was 0.328 (inactive) and the z-score [7] was 0.106 (inactive). For the same molecule, the z-score [4] was 0.34 (inactive), the cell count [5] was 6810 and the cell count [6] was 6930. For the same molecule, the cell count [7] was 7500 and the cell count [4] was 7380.

For `O=C(O)c1cc(O)c2ccccc2c1O`, the z-score [5] was 0.31 (inactive), the z-score [6] was 1.17 (inactive) and the z-score [7] was 0.601 (inactive). For the same molecule, the z-score [4] was 2.64 (active), the cell count [5] was 6560 and the cell count [6] was 6080. For the same molecule, the cell count [7] was 6240 and the cell count [4] was 3940.

For `O=C(O)c1cc2ccccc2c(Cc2c(O)c(C(=O)O)cc3ccccc23)c1O`, the z-score [1] was -0.00825 (inactive), the z-score [2] was 0.355 (inactive) and the z-score [3] was 0.379 (inactive). For the same molecule, the z-score [4] was 0.06 (inactive), the cell count [1] was 4700 and the cell count [2] was 4390. It also gave a cell count [3] of 4510 and a cell count [4] of 4530.

In the case of `Nc1ccc(O)c(C(=O)O)c1`, the z-score is reported as -0.67 (inactive) and the cell count is reported as 5710.

In the case of `C=C1C[C@H](O)[C@H](C/C=C\CCCC(=O)O)[C@H]1/C=C/[C@@H](O)CCCCC`, the z-score is reported as -0.218 (inactive) and the cell count is reported as 5720.

For `CC(C)c1ccccc1S(=O)(=O)c1cc(N)c2ncccc2c1[N+](=O)[O-]`, the z-score [5] was -0.201 (inactive), the z-score [6] was 0.537 (inactive) and the z-score [7] was 0.241 (inactive). For the same molecule, the z-score [4] was 2.73 (active), the cell count [5] was 6190 and the cell count [6] was 6010. It also gave a cell count [7] of 6020 and a cell count [4] of 4420.

In the case of `CC(C)(O)c1ccccc1CCC(SCC1(CC(=O)O)CC1)c1cccc(C=Cc2ccc3ccc(Cl)cc3n2)c1` (centres undefined), the z-score [1] is reported as 0.0351 (inactive), the z-score [2] is reported as -0.104 (inactive) and the z-score [3] is reported as -0.0351 (inactive). For the same molecule, the z-score [4] was -0.342 (inactive), the cell count [1] was 5230 and the cell count [2] was 5680. The cell count [3] was 5330 and the cell count [4] was 4770.

With `CCCCC[C@H](O)/C=C/[C@H]1[C@H](O)CC(=O)[C@H]1C/C=C\CCCC(=O)OC(C)C` the z-score was 0.469 (inactive) and the cell count was 4980.

With `CCCNC(=O)C1OC1C(=O)N[C@@H](C(=O)N1CCCC1C(=O)O)C(C)CC` (some centres undefined) the z-score [1] was -0.18 (inactive), the z-score [2] was 0.0728 (inactive) and the z-score [3] was -0.0724 (inactive). For the same molecule, the z-score [4] was -0.194 (inactive), the cell count [1] was 4940 and the cell count [2] was 4970. The cell count [3] was 4760 and the cell count [4] was 5370.

For `O=c1c(-c2ccc(O)c(O)c2)coc2cc(O)ccc12`, the z-score [5] was -0.245 (inactive), the z-score [6] was -0.0571 (inactive) and the z-score [7] was -0.19 (inactive). The z-score [4] was 0.665 (inactive), the cell count [5] was 6940 and the cell count [6] was 6400. It also gave a cell count [7] of 6560 and a cell count [4] of 5440.

In the case of `O=c1c(-c2ccc(O)cc2)coc2cc(O)ccc12`, the z-score is reported as 0.504 (inactive) and the cell count is reported as 5430.

For `O=c1c(-c2ccc(O)cc2)coc2cc(O)cc(O)c12`, the z-score was 0.997 (inactive), the z-score [5] was 0.276 (inactive) and the z-score [6] was -0.193 (inactive). For the same molecule, the z-score [7] was 0.316 (inactive), the z-score [4] was 2.63 (active) and the cell count was 5200. It also gave a cell count [5] of 6440, a cell count [6] of 6300 and a cell count [7] of 6710. It also gave a cell count [4] of 5450.

With `O=C(Oc1nsnc1N1CCCCC1)N1CCOCC1` the z-score [1] was 0.263 (inactive), the z-score [2] was 0.6 (inactive) and the z-score [3] was 0.737 (inactive). The z-score [4] was 1.45 (inactive), the cell count [1] was 4950 and the cell count [2] was 4960. For the same molecule, the cell count [3] was 4530 and the cell count [4] was 4260.
